# Results published in PubChem BioAssay (EPA / NIEHS).
# Inconclusive results are not listed. Calls of active or inactive are those of the source. How the source made its calls, unless noted: active means hit-call score of the fitted dose curve at least 0.9, where 1 is the maximum; inactive means score below 0.9.
# Experiments:
# [1] = ATG_RORE_CIS: Attagene CIS-FACTORIAL HepG2 Assay for human RAR-related Orphan Receptor Element (RORE) (AID 2282959); conditions: HepG2 Attagene cis-factorial RORE reporter, mRNA; actives raise or lower the signal
# In short: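 Transiently transfected HepG2 reporter cells were treated 24 h. Reporter transcripts were detected by RT-PCR and capillary electrophoresis, with bidirectional fitting against DMSO.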
# [2] = ATG_Sox_CIS: Attagene CIS-FACTORIAL HepG2 Assay for human SRY-box transcription factor (SOX) (AID 2282960); conditions: HepG2 Attagene cis-factorial SOX reporter, mRNA; actives raise or lower the signal
# In short: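 Gain- or loss-of-signal endpoint, fitted bidirectionally with DMSO as negative control. Based on reporter mRNA from transfected HepG2 cells harvested 24 h post-treatment and quantified via RT-PCR and capillary electrophoresis.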
# [3] = target: Transcription factor Sp1 (Homo sapiens) (UniProt P08047); assay: ATG_Sp1_CIS: Attagene CIS-FACTORIAL HepG2 Assay for human Specificity Protein 1 (Sp1) (AID 2282961); conditions: HepG2 Sp1 cis-reporter transcription, actives raise or lower the signal
# Chain of Transcription factor Sp1 (Homo sapiens) (P08047 whole entry, looked up, the tested form may be a part): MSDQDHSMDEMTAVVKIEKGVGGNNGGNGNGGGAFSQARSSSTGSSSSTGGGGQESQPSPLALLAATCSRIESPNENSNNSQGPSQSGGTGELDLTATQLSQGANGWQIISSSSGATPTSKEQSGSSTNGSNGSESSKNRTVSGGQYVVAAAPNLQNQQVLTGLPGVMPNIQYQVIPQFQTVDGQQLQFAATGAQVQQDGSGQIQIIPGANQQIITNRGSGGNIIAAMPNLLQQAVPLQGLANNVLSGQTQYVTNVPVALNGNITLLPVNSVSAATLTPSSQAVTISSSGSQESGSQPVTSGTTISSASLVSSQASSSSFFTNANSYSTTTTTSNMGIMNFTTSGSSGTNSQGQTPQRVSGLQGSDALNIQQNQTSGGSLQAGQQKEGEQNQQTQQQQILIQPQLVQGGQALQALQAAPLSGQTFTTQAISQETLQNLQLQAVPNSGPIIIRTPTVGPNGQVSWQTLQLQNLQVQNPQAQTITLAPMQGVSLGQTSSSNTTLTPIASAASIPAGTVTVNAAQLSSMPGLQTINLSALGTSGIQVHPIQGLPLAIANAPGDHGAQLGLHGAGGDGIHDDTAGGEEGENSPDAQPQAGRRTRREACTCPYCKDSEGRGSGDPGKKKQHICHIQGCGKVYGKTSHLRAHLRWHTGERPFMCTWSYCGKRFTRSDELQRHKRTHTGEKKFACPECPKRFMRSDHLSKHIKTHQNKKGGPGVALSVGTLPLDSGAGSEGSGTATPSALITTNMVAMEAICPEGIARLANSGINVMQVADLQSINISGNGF
# In short: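 Endpoint reflects endogenous Sp1 transcriptional activity, not an exogenous fusion protein: HepG2 cells with transfected cis-regulated reporters, 24 h dosing, RT-PCR/capillary electrophoresis mRNA read-out, DMSO-normalised bidirectional fit.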
# [4] = ATG_SREBP_CIS: Attagene CIS-FACTORIAL HepG2 Assay for human Sterol Regulatory Element Binding (SREBP) (AID 2282962); conditions: HepG2 Attagene cis-factorial SREBP reporter, mRNA; actives raise or lower the signal
# In short: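 Readout: fluorescent reporter-transcript peaks resolved by capillary electrophoresis after RT-PCR. Cells were human HepG2 carrying transfected cis-promoter reporter constructs, dosed for 24 h. Gain or loss of signal was fitted against DMSO controls.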
# [5] = target: Signal transducer and activator of transcription 3 (Homo sapiens) (UniProt P40763); assay: ATG_STAT3_CIS: Attagene CIS-FACTORIAL HepG2 Assay for human Signal Transducer and Activator of Transcription 3 (STAT3) (AID 2282963); conditions: HepG2, Attagene cis-factorial STAT3 reporter transcription; actives raise or lower the signal
# Chain of Signal transducer and activator of transcription 3 (Homo sapiens) (P40763 whole entry, looked up): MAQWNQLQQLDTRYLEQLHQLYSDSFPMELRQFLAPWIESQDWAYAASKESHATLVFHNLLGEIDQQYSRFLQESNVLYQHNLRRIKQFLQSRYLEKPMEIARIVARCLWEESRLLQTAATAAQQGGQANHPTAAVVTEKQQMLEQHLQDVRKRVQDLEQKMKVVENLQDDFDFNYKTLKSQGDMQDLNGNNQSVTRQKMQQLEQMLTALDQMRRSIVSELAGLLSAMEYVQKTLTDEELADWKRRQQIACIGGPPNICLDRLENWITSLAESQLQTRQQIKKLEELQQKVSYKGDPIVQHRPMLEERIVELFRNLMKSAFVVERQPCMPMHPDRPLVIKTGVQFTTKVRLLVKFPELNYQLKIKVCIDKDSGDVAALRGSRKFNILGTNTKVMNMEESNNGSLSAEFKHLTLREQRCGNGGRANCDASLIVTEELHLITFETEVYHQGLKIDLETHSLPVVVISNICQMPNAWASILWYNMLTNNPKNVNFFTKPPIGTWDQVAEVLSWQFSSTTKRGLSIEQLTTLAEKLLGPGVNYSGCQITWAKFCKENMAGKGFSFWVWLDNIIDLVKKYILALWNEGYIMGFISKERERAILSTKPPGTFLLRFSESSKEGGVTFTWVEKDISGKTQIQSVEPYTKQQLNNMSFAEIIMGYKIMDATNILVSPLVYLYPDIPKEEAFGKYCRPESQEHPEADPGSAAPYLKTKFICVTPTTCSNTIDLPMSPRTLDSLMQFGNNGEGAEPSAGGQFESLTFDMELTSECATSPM
# In short: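 Cis-factorial format: endogenous transcription factors in HepG2 drive transfected reporter units. After 24 h treatment, reporter RNA was reverse-transcribed, amplified, FAM-labelled and HpaI-digested before CE analysis; activity scored in both directions against DMSO.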
# [6] = ATG_TA_CIS: Attagene CIS-FACTORIAL HepG2 Assay for human TA Basal Promoter (AID 2282964); conditions: HepG2 Attagene CIS-factorial TA basal promoter reporter; actives raise or lower the signal
# In short: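 Transfected HepG2, 24 h compound exposure; RNA → RT-PCR → FAM primer extension → HpaI cut → CE fluorescence. Gain/loss-of-signal fitted against DMSO negative control. Background-control readout.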
# [7] = ATG_TCF_b_cat_CIS: Attagene CIS-FACTORIAL HepG2 Assay for human T-Cell-Factor with beta-catenin (TCF/b-cat) (AID 2282965); conditions: HepG2 TCF/beta-catenin cis-reporter transcription, actives raise or lower the signal
# In short: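 Endogenous transcription factor activity is captured through cis-promoter reporter constructs transiently introduced into human HepG2 liver cells. Induced reporter mRNA is measured after 24 h and fitted bidirectionally relative to DMSO.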
# [8] = ATG_TAL_CIS: Attagene CIS-FACTORIAL HepG2 Assay for human TAL Basal Promoter (AID 2282966); conditions: HepG2 Attagene cis-factorial TAL promoter reporter; actives raise or lower the signal;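 further: background control endpoint measuring basal TAL promoter reporter mRNA not a specific factor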
# In short: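 HepG2, transient MRTU transfection, 24 h compound exposure; RNA → oligo(dT) RT → PCR → 6-FAM primer extension → HpaI digest → CE fluorescence. Bidirectional curve fit vs DMSO. Background-control readout.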
# [9] = ATG_TGFb_CIS: Attagene CIS-FACTORIAL HepG2 Assay for human Transforming Growth Factor (TGF) (AID 2282967); conditions: HepG2 Attagene CIS TGFb reporter, mRNA transcription; actives raise or lower the signal
# In short: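 Readout: fluorescently labeled reporter cDNA fragments resolved by capillary electrophoresis after RT-PCR. Transfected HepG2 cells dosed for 24 h; endogenous TF activity at TGFB1-linked cis element; gain or loss fitted relative to DMSO.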
# [10] = ATG_VDRE_CIS: Attagene CIS-FACTORIAL HepG2 Assay for human Vitamin D Receptor Element (VDRE) (AID 2282968); conditions: HepG2 VDRE cis-reporter transcription, actives raise or lower the signal
# In short: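 Measures endogenous factor activity through cis-element-driven reporter transcripts in transiently transfected HepG2. Cells are treated 24 h; reporter mRNA is quantified by RT-PCR and capillary electrophoresis; fitting is bidirectional.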
# [11] = target: X-box-binding protein 1 (Homo sapiens) (UniProt P17861); assay: ATG_Xbp1_CIS: Attagene CIS-FACTORIAL HepG2 Assay for human X-box Binding Protein 1 (XBP1) (AID 2282972); conditions: HepG2 XBP1 cis-element reporter, Attagene multiplex; actives raise or lower the signal
# Chain of X-box-binding protein 1 (Homo sapiens) (P17861 whole entry, looked up, the tested form may be a part): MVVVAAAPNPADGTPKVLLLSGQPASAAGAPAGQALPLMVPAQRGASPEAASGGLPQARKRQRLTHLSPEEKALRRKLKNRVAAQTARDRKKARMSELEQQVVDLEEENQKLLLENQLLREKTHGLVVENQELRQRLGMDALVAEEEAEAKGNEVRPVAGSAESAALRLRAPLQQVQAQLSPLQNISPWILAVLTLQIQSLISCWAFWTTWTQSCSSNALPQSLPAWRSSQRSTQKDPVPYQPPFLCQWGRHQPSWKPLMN
# In short: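 Read-out: fluorescent reporter mRNA fragments resolved by capillary electrophoresis after RT-PCR. Human HepG2 liver cells carried transfected cis-promoter reporter units and were exposed to chemicals for 24 hours. Gain or loss of signal fitted relative to DMSO baseline.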
# [12] = ATG_M_19_TRANS: Attagene TRANS-FACTORIAL HepG2 Assay for M19 Transcription Factor (Internal Marker) (AID 2282974; active means hit-call score of the fitted dose curve at least 0.9, where 1 is the maximum); conditions: HepG2 Attagene TRANS-FACTORIAL M19 internal marker reporter
# In short: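 Using RT-PCR and capillary electrophoresis, reporter mRNA from transiently transfected human HepG2 cells was quantified following 24 h exposure; activity was fitted in the positive direction against DMSO.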
# [13] = ATG_GAL4_TRANS: Attagene TRANS-FACTORIAL HepG2 Assay for GAL4 (Internal Marker) (AID 2282976; active means hit-call score of the fitted dose curve at least 0.9, where 1 is the maximum); conditions: HepG2 Attagene TRANS GAL4 internal marker reporter
# In short: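 RT-PCR/capillary electrophoresis readout of reporter mRNA. HepG2, transient MRTU transfection (GAL4-UAS reporters), 24 h compound exposure. Background-control endpoint, positive direction vs DMSO baseline.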
# [14] = target: Estrogen receptor (Homo sapiens) (UniProt P03372); assay: ATG_ERa_TRANS: Attagene TRANS-FACTORIAL HepG2 Assay for human Estrogen Receptor alpha (ERa) (AID 2282970; active means hit-call score of the fitted dose curve at least 0.9, where 1 is the maximum); conditions: HepG2 Attagene TRANS ERa GAL4 reporter, mRNA
# Chain of Estrogen receptor (Homo sapiens) (P03372 whole entry, looked up, the tested form may be a part): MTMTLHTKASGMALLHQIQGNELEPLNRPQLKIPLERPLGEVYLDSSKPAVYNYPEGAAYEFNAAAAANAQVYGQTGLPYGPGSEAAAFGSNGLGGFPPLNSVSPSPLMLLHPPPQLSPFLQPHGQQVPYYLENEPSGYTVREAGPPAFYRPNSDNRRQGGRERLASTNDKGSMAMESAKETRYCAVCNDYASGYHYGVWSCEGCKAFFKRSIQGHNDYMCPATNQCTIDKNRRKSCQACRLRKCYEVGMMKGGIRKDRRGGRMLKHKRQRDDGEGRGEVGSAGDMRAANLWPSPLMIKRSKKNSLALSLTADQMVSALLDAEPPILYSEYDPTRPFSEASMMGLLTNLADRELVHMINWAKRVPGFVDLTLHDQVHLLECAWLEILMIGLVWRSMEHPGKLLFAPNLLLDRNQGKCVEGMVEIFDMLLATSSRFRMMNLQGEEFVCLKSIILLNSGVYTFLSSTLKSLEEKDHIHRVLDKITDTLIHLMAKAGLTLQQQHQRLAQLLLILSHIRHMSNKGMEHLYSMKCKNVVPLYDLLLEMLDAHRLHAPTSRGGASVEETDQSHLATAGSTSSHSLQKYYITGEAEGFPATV
# In short: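 Reporter mRNA induction after 24 hours, detected by fluorescent RT-PCR and capillary electrophoresis, gives the read-out. Cells are HepG2 transiently transfected with GAL4-UAS reporter transcription units responding to chimeric NR-Gal4. Activity is taken as gain of signal over DMSO baseline.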
# [15] = target: Glucocorticoid receptor (Homo sapiens) (UniProt P04150); assay: ATG_GR_TRANS: Attagene TRANS-FACTORIAL HepG2 Assay for human Glucocorticoid Receptor (GR) (AID 2282978; active means hit-call score of the fitted dose curve at least 0.9, where 1 is the maximum;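 further: activators score as hits since higher reporter transcript over DMSO is fitted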); conditions: HepG2 Attagene TRANS GR reporter, mRNA transcription
# Chain of Glucocorticoid receptor (Homo sapiens) (P04150 whole entry, looked up, the tested form may be a part): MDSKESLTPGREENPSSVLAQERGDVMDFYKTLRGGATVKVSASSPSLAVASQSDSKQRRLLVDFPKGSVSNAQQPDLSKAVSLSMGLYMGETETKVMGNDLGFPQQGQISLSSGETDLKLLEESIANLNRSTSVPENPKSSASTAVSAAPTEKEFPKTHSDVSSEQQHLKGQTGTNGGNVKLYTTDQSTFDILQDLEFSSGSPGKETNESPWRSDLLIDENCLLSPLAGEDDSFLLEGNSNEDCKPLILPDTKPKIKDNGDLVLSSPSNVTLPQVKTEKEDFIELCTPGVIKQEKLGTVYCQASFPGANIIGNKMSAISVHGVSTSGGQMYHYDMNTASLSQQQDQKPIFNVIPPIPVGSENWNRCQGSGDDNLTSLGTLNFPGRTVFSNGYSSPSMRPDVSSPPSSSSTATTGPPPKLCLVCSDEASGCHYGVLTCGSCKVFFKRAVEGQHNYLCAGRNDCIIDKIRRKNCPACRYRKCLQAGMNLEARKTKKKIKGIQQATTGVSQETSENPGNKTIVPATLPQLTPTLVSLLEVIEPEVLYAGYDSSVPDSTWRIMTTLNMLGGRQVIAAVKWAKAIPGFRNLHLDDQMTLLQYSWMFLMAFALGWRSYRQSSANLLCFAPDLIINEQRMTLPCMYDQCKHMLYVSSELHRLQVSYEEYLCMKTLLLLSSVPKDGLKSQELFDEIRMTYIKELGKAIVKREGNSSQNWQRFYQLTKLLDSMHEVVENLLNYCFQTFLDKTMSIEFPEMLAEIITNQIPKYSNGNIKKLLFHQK
# In short: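 Exogenous NR-GAL4 fusion activity was assessed through induced GAL4-UAS reporter transcripts in transfected human HepG2 cells, quantified after 24 h by RT-PCR and fluorescent capillary electrophoresis with DMSO as baseline.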
SMILES,outcome [1],outcome [2],outcome [3],outcome [4],outcome [5],outcome [6],outcome [7],outcome [8],outcome [9],outcome [10],outcome [11],outcome [12],outcome [13],AC50 [3],AC50 [4],AC50 [5],AC50 [8],outcome [14],AC50 [11],outcome [15]
O=C(O)C(Cl)(Cl)Cl,inactive,inactive,inactive,inactive,inactive,inactive,inactive,inactive,inactive,inactive,inactive,inactive,inactive,,,,,,,
C[C@H]1O[C@@H](O[C@H]2[C@@H](O)C[C@H](O[C@H]3[C@@H](O)C[C@H](O[C@H]4CC[C@@]5(C)[C@H](CC[C@@H]6[C@@H]5CC[C@]5(C)[C@@H](C7=CC(=O)OC7)CC[C@]65O)C4)O[C@@H]3C)O[C@@H]2C)C[C@H](O)[C@@H]1O,inactive,inactive,,,,inactive,inactive,,inactive,inactive,,,,3300 nM (active),7830 nM (active),196 nM (active),56.4 nM (active),inactive,497 nM (active),
N#CCc1ccc(Cl)cc1,inactive,inactive,inactive,inactive,inactive,inactive,inactive,inactive,inactive,inactive,inactive,,inactive,,,,,inactive,,inactive
